Compound activity (PubChem BioAssay)
The list is not random: actives were taken first. Their share in the collection is about 6.2%.
AHR activator – AHR activators, primary screen, cell-based, luminescence, luciferase reporter, human; AID 2796, 2010; AHR-responsive luciferase reporter cells; 320,000 tested, 2.5% active; Aryl hydrocarbon receptor (Homo sapiens), P35869; activation, % at 5 µM; in the data active = activation above about 47%
NTR1 ag – agonists of human NTR1, primary screen, imaging, U2OS cells, beta-arrestin-GFP, high content; 330,000 tested, 0.17% active; Neurotensin receptor type 1 (Homo sapiens), P30989; activation, % at 20 µM; NTR1-U2OS beta-arrestin-GFP spot imaging, agonist mode;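 active = activation at or above 40% of the spot to cytoplasm intensity ratio, with at least 20 cells analyzed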
AI-2 QS mod – Vibrio harveyi AI-2 quorum sensing modulators, primary screen, JMH597 strain, luminescence/OD600 ratio; Vibrio harveyi JMH597 AI-2 luminescence/OD600 ratio, 9 h; active compounds read low; strain lacks LuxN and CqsS sensors; 0 = neutral-control median; activity change, % at 7.5 µM; 300,000 tested, 0.4% active; AID 2094, 2009; in the data active = activity change below about -75%, passing the limit was not always enough;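 also: luminescence divided by OD600 gain over 9 h not by final OD600 alone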
SUMO Mot1 rescue – yeast Mot1-301 growth rescue at high temperature, primary screen, SUMOylation pathway inhibitor project, S. cerevisiae, ATP luminescence, 38.5C; 320,000 tested, 1% active; growth rescue, % at 18.8 µM; S. cerevisiae Mot1-301 growth rescue; percent above DMSO median, 100 means doubled;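 active = every valid replicate shows activation above 250% relative to neutral control wells; inactive = the rest, any valid replicate at or below 250%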
H9c2 protect – cardioprotection against H2O2-induced cell death, primary screen, uHTS, H9c2 cells, ATPLite luminescence. 360,000 tested, 0.63% active. protection from H2O2 cell death, % at 20 µM. AID 588492, 2011. H9c2 cardiomyocytes, H2O2 injury protection, 2 h;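 active = compounds giving at least 50% protection of heart cells from peroxide-induced death in the single-dose screen, raw or plate-pattern-corrected value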
NR3A LBD binder – binders of NR3A ligand-binding domain, primary screen, biophysical, differential scanning fluorimetry, uHTS | 340,000 tested, 2.5% active | AID 1259313, 2017 | Tm shift relative to glycine control, % at 25 µM | Glutamate receptor ionotropic, NMDA 3A (GRIN3A) ligand-binding domain | NR3A LBD differential scanning fluorimetry, Tm shift; 0% = protein alone, 100% = glycine-bound protein;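 active = melting temperature shift of at least 10% of the positive control shift, at one fixed dose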
Hits are given with their value; i = inactive; nt = no result given.

SMILES	AHR activator	NTR1 ag	AI-2 QS mod	SUMO Mot1 rescue	H9c2 protect	NR3A LBD binder
CC(C)(C)OC(=O)[C@H](Cc1ccccc1)NC(=O)c1nc[nH]c1C(=O)NCCCCCN	i	i	i	i	i	i
CCn1c(SCC(=O)N2CC(C)OC(C)C2)nc2c([nH]c3ccccc32)c1=O (stereo unspecified)	50	i	i	i	i	i
COc1cc(CN2C[C@@H](CO)O[C@@H](n3cnc4c(NC5CCC5)ncnc43)C2)cc(OC)c1OC	nt	nt	nt	nt	i	nt
COc1cc(NC(=O)c2cc3ccccc3o2)ccc1NC(=O)c1ccco1	i	i	i	i	i	i
COc1ccccc1C(=O)Nc1ccc2oc(-c3ccc(F)cc3)nc2c1	i	i	i	i	i	14
Cc1ccc(Cc2c(-c3ccc(Cl)cc3)nc3c(C)cc(Br)cn23)cc1	nt	nt	nt	nt	i	nt
CC(C)CC1NC(=O)c2cc3ccccc3cc2-n2c1nc1ccc(Cl)cc1c2=O (stereo unspecified)	nt	nt	nt	nt	i	nt
O=c1c(O)c(-c2cc(O)c(O)c(O)c2)oc2cc(O)cc(O)c12	i	i	nt	265	i	27
O=C(/C=C/Nc1ccc(F)cc1Br)c1ccccc1	51	i	i	i	i	i
CCCCC#Cc1ccccc1CC(=O)Nc1ccccc1	i	i	i	i	i	i
O=C(c1cccc(Cl)c1)N1CCN(Cc2ccc3c(c2)OCO3)CC1	i	i	i	i	i	i
COc1cccc(NC(=O)n2ncc3c(C)cccc32)c1	i	i	i	i	i	i
Oc1ccc2c(c1)oc1cc(O)ccc12	i	i	i	i	i	18
Cc1ccc(C)c(-c2cc(C(=O)NNC(=S)NCC(C)C)c3ccccc3n2)c1	i	i	i	i	i	12
OCCC1CN(C2CCC2)CCN1Cc1ccc(F)c(F)c1 (stereo unspecified)	i	i	i	i	i	i
CC(=O)Nc1ccc(S(=O)(=O)Nc2ccccc2N2CCOCC2)cc1	i	i	nt	i	i	i
CN(C)C(=O)c1ccc(NC(=O)COC(=O)C2CCN(S(=O)(=O)c3ccc4c(c3)OCCO4)CC2)cc1	i	i	i	i	i	i
Cc1cccc(N2CCN(C(=S)c3ccc4c(c3)OCO4)CC2)c1	nt	nt	nt	nt	i	i
C/C(=N\Nc1ccc([N+](=O)[O-])cc1)c1ccc(-n2nncc2C)cc1	50	i	i	i	i	i
S=c1[nH]nc(-c2ccccc2)n1/N=C/c1ccc(-c2ccccc2Cl)o1	53	i	i	i	i	i
Cc1cc(NS(=O)(=O)c2ccc(Nc3nc(-c4ccc(C)c(C)c4)cs3)cc2)no1	i	i	i	i	i	16.1
O=C(NNC(=O)c1cc2ccccc2[nH]1)OCc1ccccc1	66.3	i	nt	i	i	i
COc1ccccc1NC(=O)c1ccccc1SC	i	i	i	i	i	i
COc1ccc(Cl)cc1N1C(=NC(=O)C2CCCCC2)SC2CS(=O)(=O)CC21 (stereo unspecified)	i	i	i	i	i	i
COc1ccc(C(=O)Nc2ccc3[nH]ncc3c2)cc1	i	i	i	i	i	12
SMILES	AHR activator	NTR1 ag	AI-2 QS mod	SUMO Mot1 rescue	H9c2 protect	NR3A LBD binder
O=C(/C=C/c1cc(Br)ccc1O)c1ccco1	i	47	i	i	i	i
CCCCn1c(N)c(N(CCOC)C(=O)COC(=O)c2ccccc2NCCO)c(=O)[nH]c1=O	nt	nt	nt	nt	i	i
CSc1ncc(Cl)c(C(=O)Nc2ccc(S(=O)(=O)Nc3nccc(C)n3)cc2)n1	i	i	i	i	i	13
Cn1c(SCC(=O)Nc2cccc(F)c2)nc2c([nH]c3ccccc32)c1=O	i	i	i	i	i	29
Cc1ccc(NC(=O)CSc2n[nH]c(C)c2[N+](=O)[O-])cc1C	i	i	i	i	i	19
c1ccc(-c2nc(NC3CCCC3)c3ccccc3n2)cc1	53	i	i	i	i	i
O=C(CCC(=O)N1CCCCC1)Nc1ccc(Cl)c(Cl)c1	i	i	-78	i	i	i
O=C(NCc1cccnc1)c1cc(Cl)ccc1[N+](=O)[O-]	74	i	i	i	i	i
Nc1ccc(C(=O)N/N=C/c2cccc(Oc3ccccc3)c2)cc1	nt	i	i	i	i	10
Cc1ccc(-c2csc(N/N=C/c3ccco3)n2)cc1	i	i	i	i	i	i
CCOC(=O)C(=O)Nc1nccs1	i	i	i	i	i	i
Cc1ccc(Nc2ncnc3ccccc23)cc1	65	i	i	i	i	i
CCOc1cccc(-c2ccc3nncn3c2)c1	nt	nt	nt	nt	i	nt
CCCc1nnc(NS(=O)(=O)c2ccc(OC)cc2)s1	i	i	i	774	i	10
CC(C)C[C@H](NC(=O)c1nc[nH]c1C(=O)NC(c1ccccc1)c1ccccc1)C(=O)OC(C)(C)C	i	i	i	i	i	i
COc1cccc(NC(=O)c2ncn[nH]2)c1	i	i	i	i	i	i
Cc1ccc(-c2csc(NC(=O)c3cccc([N+](=O)[O-])c3)n2)cc1	i	i	i	i	i	24.6
Cc1cc(C(C)(C)C)cc(S(=O)(=O)Nc2cccc(C(=O)O)c2)c1C	i	i	i	i	i	i
CC(=O)c1sc(N/N=C/c2cccc(O)c2)nc1C	i	i	i	i	i	14
CC1(c2ccc(OC(F)F)cc2)NC(=O)N(/N=C/c2c(O)ccc3ccccc23)C1=O (stereo unspecified)	i	i	i	i	i	12
CC(C)c1ccc(CN2CC(C(=O)Nc3ccccc3)CC2=O)cc1 (stereo unspecified)	i	i	i	i	i	14.8
Cc1ccc(N(C)C(=O)CN(C)S(=O)(=O)c2ccc3c(c2)n(C)c(=O)c(=O)n3C)cc1	i	i	i	i	i	i
COc1ccc(-c2csc(NC(=O)C3CC(=O)N(c4ccc5c(c4)OCCO5)C3)n2)cc1 (stereo unspecified)	i	i	i	i	i	i
COc1ccc(-c2csc(-n3ncc(-c4ccccn4)c3N)n2)cc1	i	i	i	i	i	i
O=C(CN1CCCCC1)Nc1cc(Cl)ccc1Oc1ccccc1	i	i	i	i	i	i
CCC(C)NC(=O)CSc1nc(-c2cccs2)cc(C(F)(F)F)n1 (stereo unspecified)	i	i	i	i	i	i
O=C1CNC(=S)N1Cc1ccc(F)cc1	i	i	i	i	i	72
C/C(=N\Nc1ccccn1)c1ccc(Br)s1	69.9	i	i	i	i	i
CCCCCOc1ccc(C(=O)Nc2ccc(N3CCOCC3)cc2N2CCOCC2)cc1	i	i	nt	i	i	i
